Bioassay records (PubChem)
Marburg entry inh: Marburg virus entry inhibition. Marburg virus pseudotyped entry inhibition, cell reporter. Potency, µM (doses to about 37.8 µM), most hits filed as inhibitors. 300,000 compounds, 1.8% hits; calls by dose curve; tested in HEK293 cells
Lassa entry inh: inhibitors of Lassa virus binding or cell entry | Lassa virus pseudotype entry inhibition, cell reporter | Potency, µM (doses to about 37.9 µM), actives largely listed as inhibitors | 300,000 compounds, 1.2% hits; calls by dose curve; tested in HEK293 cells; note: nearly all actives have a fitted effect of over 50% in size
HCMV antiviral: inhibitors of human cytomegalovirus. activity change, negative = inhibition, % at 57.5 µM. 410,000 compounds, 4.5% hits. HFF cells, HCMV-luciferase reporter, 72 h; hits give low values; in the data active = activity change below about -60%; inconclusive = no clear call, values can overlap the other calls; inactive = above about -39%
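Luciferase read-out from HCMV-luciferase-infected HFFs (MOI 1 PFU/cell) 72 h post infection at 37C; compounds added after 16 h cell attachment; activity normalized between buffer-only basal and Salinomycin (10uM) inhibitor controls.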
FMDV antiviral: blocks foot and mouth disease virus | FMDV antiviral cell-based qHTS | Potency, µM (series often up to 57.9 µM), usual class: inhibitors | 410,000 compounds, 1.2% hits | AID 1159524; calls by dose curve; tested in HEK293T cells; note: read-out not given here; nearly all actives have a fitted effect of over 45% in size
HCV inhibitor: inhibitors of hepatitis C virus infection; Potency, µM (highest dose often 41.8 µM), actives largely listed as inhibitors; Huh7.5.1 HCVcc-Cre infection, luciferase reporter, 44 h; 340,000 compounds, 3.4% hits; active = well fitted inhibition curve with a large enough effect; inconclusive = small, poorly fitted or top-dose-only effect, or another doubt; inactive = no such curve, though single readings can be large or run the other way
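Infectious HCVcc-Cre (~0.5 moi) was added to cells just after compound, with cells seeded 4 h earlier at 1,000 per well. Luciferase activity after 44 h culture reported infection; substrate was incubated 15 min at room temperature before reading.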
Hits are given with their value. The list is not random: actives were taken first. Their share in the collection is about 7.9%.

CN(c1ccc(C(=O)NCCSC(C)(C)C)cc1)S(=O)(=O)c1ccccc1 was read as Marburg entry inh inactive, Lassa entry inh 23µM, HCMV antiviral inactive, FMDV antiviral inactive and HCV inhibitor inactive.
Screening Cc1cn2c(=O)cc(COc3ccc(Cl)cc3)nc2s1 returned Marburg entry inh inactive, Lassa entry inh inactive, HCMV antiviral inactive and FMDV antiviral inactive.
`CC(O)C(NS(=O)(=O)c1ccc2ccccc2c1)C(=O)OCC(=O)Nc1ccccc1OC(F)F` (centres undefined) gave Marburg entry inh inactive, Lassa entry inh inactive, HCMV antiviral inactive, FMDV antiviral inactive and HCV inhibitor inactive.
Cc1cc(/C=C2/C(=O)NN(c3ccccc3)C2=O)c(C)n1-c1cccc(O)c1 was read as Marburg entry inh inconclusive, Lassa entry inh 3.98µM, HCMV antiviral inconclusive, FMDV antiviral 44.7µM and HCV inhibitor inconclusive.
For CCOc1cc(Br)ccc1S(=O)(=O)NCc1ccccc1 the results were Marburg entry inh inactive, Lassa entry inh inactive, HCMV antiviral inactive, FMDV antiviral inactive and HCV inhibitor inactive.
Screening O=C(CSc1ccccc1)NCc1ccccc1 returned Marburg entry inh inactive, Lassa entry inh inactive, HCMV antiviral inactive, FMDV antiviral inactive and HCV inhibitor inactive.
For CC(C)C[C@@H](CN1CCC[C@@H]1CN1C(=S)NC[C@@H]1Cc1ccc(O)cc1)N1C[C@H](Cc2ccc(O)cc2)N(CC2CCCCCC2)C1=S the results were HCMV antiviral -100 and FMDV antiviral inconclusive.
For O=C(Cn1c(=O)c2cccn2c2cccnc21)N1CCN(c2ccc(Cl)cc2)CC1 the results were FMDV antiviral inconclusive and HCV inhibitor 13µM.
Screening COc1ccc(CNC(=O)CSCc2ccccc2Cl)cc1 returned Marburg entry inh inconclusive, Lassa entry inh inconclusive, HCMV antiviral inactive, FMDV antiviral inactive and HCV inhibitor inactive.
For O=c1c2cc3c(=O)n(-c4ccccc4O)c(=O)c3cc2c(=O)n1-c1ccccc1O the results were Marburg entry inh inactive, Lassa entry inh inactive, HCMV antiviral inactive, FMDV antiviral inactive and HCV inhibitor inactive.
CCC1CN(CCC(=O)N2CCCN(C(=O)c3ccco3)CC2)Cc2cc(OC)ccc2O1 (centres undefined) was read as FMDV antiviral inactive.
Screening O=c1cc(O)c2sc(Nc3ccc(F)c(Cl)c3)nc2[nH]1 returned Marburg entry inh inactive, Lassa entry inh inactive, HCMV antiviral -101, FMDV antiviral inactive and HCV inhibitor inconclusive.
Screening COC(=O)[C@@H]1C[C@@]23C(=NN=C(SC)C2Nc2ccccc23)N1C(C)=O (some centres undefined) returned Marburg entry inh inactive.
`Cc1cc(C)cc(NC(=O)CSc2nc3c([nH]c4ccccc43)c(=O)n2-c2ccc(F)cc2)c1` gave Lassa entry inh inactive, HCMV antiviral -88.0 and FMDV antiviral inactive.
`O=C(Nc1ccccc1-c1nc2ccccc2[nH]1)c1ccc(N2C(=O)CCC2=O)cc1` gave Marburg entry inh inconclusive, Lassa entry inh inactive, HCMV antiviral inactive, FMDV antiviral inconclusive and HCV inhibitor 10µM.
Screening O=C(Nc1ccc(S(=O)(=O)N2CCCC2)cc1)c1ccc(CN2CCOCC2)cc1 returned Marburg entry inh inconclusive, Lassa entry inh inconclusive, HCMV antiviral -81, FMDV antiviral 16µM and HCV inhibitor 6.3µM.
Cc1nn(-c2ccccc2)c(-n2cccc2)c1C(=O)NCCc1ccc(Cl)cc1 was read as Marburg entry inh inactive, Lassa entry inh inactive, HCMV antiviral -100 and FMDV antiviral inconclusive.
Screening N#CCCn1cc(/C=N/NC(N)=S)c(-c2ccc(-c3ccccc3)cc2)n1 returned HCMV antiviral inactive, FMDV antiviral inactive and HCV inhibitor 11µM.
Cc1ccc(SC2=C(Sc3ccc(C)cc3)C(=O)c3ccccc3C2=O)cc1 was read as Marburg entry inh inactive, Lassa entry inh inactive, HCMV antiviral inactive, FMDV antiviral 25.1µM and HCV inhibitor inconclusive.
`Cc1ccc(-c2n[nH]c(=S)n2/N=C/C=C/c2ccccc2[N+](=O)[O-])cc1` gave Marburg entry inh inactive, Lassa entry inh 13µM, HCMV antiviral inactive, FMDV antiviral inactive and HCV inhibitor inactive.
`Cc1cccc(-c2cc3nc4c(c(NCc5ccco5)n3n2)CCCC4)c1` gave Marburg entry inh inconclusive, Lassa entry inh inconclusive, HCMV antiviral inactive and HCV inhibitor 7.08µM.
`CCCOc1ccc(OC(=O)c2sc3ncn(Cc4cccc(F)c4)c(=O)c3c2C)cc1` gave Lassa entry inh inactive, HCMV antiviral inactive and FMDV antiviral inactive.
`COc1ccc2oc(C)c(C(=O)c3ccccc3)c2c1` gave Marburg entry inh inactive, Lassa entry inh inactive, HCMV antiviral inactive, FMDV antiviral inactive and HCV inhibitor inactive.
Screening O=C(O)c1cccc2nc3ccccc3nc12 returned HCMV antiviral -63, FMDV antiviral inactive and HCV inhibitor inactive.
O=C(Cc1cccc2ccccc12)NCC(=O)N1CCN(Cc2cccc(C(F)(F)F)c2)CC1 was read as HCMV antiviral -62, FMDV antiviral inconclusive and HCV inhibitor 5.6µM.
For CC1=C(C(=O)OC2CCCC2)C(c2c(Cl)cccc2Cl)CC(=O)N1 (centres undefined) the results were Marburg entry inh inactive, Lassa entry inh inactive, HCMV antiviral inconclusive and FMDV antiviral inactive.
Screening Cc1cc(C)nc(NC(=O)c2c(F)c(F)c(F)c(C(=O)Nc3cc(C)cc(C)n3)c2F)c1 returned HCMV antiviral inactive, FMDV antiviral 25.1µM and HCV inhibitor inactive.
O=C(C[C@H]1C[C@H](C(=O)N2CCCCC2)[C@@]2(CCc3ccccc3)c3[nH]c4ccc(Cl)cc4c3CCN2C1=O)NCCCn1ccnc1 was read as HCMV antiviral inactive, FMDV antiviral inconclusive and HCV inhibitor 25.1µM.
Cc1ccc(Oc2c(C(N)=O)cc([N+](=O)[O-])cc2[N+](=O)[O-])cc1 was read as Marburg entry inh inconclusive, Lassa entry inh inconclusive, HCMV antiviral inactive, FMDV antiviral inconclusive and HCV inhibitor 3.5µM.
Cc1ccc(C)n1-c1ccc(N2CCOCC2)c([N+](=O)[O-])c1 was read as HCMV antiviral inactive, FMDV antiviral inactive and HCV inhibitor inactive.
Screening Cc1nn(-c2ccccc2)c(Cl)c1C(=O)OCC(=O)NCCc1ccccc1 returned Marburg entry inh 11µM, Lassa entry inh inconclusive, HCMV antiviral inactive, FMDV antiviral inactive and HCV inhibitor inconclusive.
For CCc1ccc(-c2cc(C)no2)cc1S(=O)(=O)N1CCCN(Cc2ccc(F)cc2)C1 the results were HCMV antiviral inactive, FMDV antiviral inactive and HCV inhibitor 10µM.
O=[N+]([O-])c1ccccc1-c1cc(-c2cc(Cl)ccc2O)n[nH]1 was read as Marburg entry inh inactive, Lassa entry inh inconclusive, HCMV antiviral inactive, FMDV antiviral inactive and HCV inhibitor inconclusive.
Cc1nc(-c2ccc(NC(=O)Cc3ccccc3)cc2)cs1 was read as Marburg entry inh inconclusive, Lassa entry inh inconclusive, HCMV antiviral inactive, FMDV antiviral inactive and HCV inhibitor inactive.
